An excerpt weighted towards active compounds, which were near 7.4% of everything screened.
hNpr1 antagonist: blocks ANP-stimulated signaling of human Npr1 receptor; HEK293 hNpr1 GloSensor cGMP, ANP-stimulated luminescence; hit rate 1.6% among 76,000; P16066; Potency, µM (top dose mostly 46.3 µM), for inactives: top-dose activity change, negative = inhibition, actives largely listed as inhibitors; calls by dose curve; also: nearly all actives have a fitted effect of over 60% in size
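Compound pre-incubated 30 min at room temperature on GloSensor-loaded HEK293 cells stably carrying hNpr1 and the pGS-40F cGMP biosensor. Stimulation uses hNppA at 0.1 nM final; luminescence is taken at baseline and 20 min post-agonist.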
SNCA expr inhib: reduces expression of the alpha-synuclein gene; HEK-293 SNCA-luciferase knock-in, luminescence, 24 h; Potency, µM (top dose mostly 57.2 µM), without a hit: at the top dose activity change, negative = inhibition, most hits filed as inhibitors; hit rate 0.17% among 140,000;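 also: plate controls were DMSO cells for no effect and cell-free wells for full effect; nearly all actives have a fitted effect of over 45% in size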
HEK cytotox: cytotoxic compounds in HEK 293 cells. HEK 293 viability, ATP luminescence (CellTiter-Glo), 48-72 h. Potency, µM (top dose mostly 115 µM), inactives show at the top dose activity change, negative = cytotoxicity, actives largely listed as inhibitors. hit rate 6.6% among 94,000. AID 1345083; also: nearly all actives have a fitted effect of over 60% in size
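250 HEK 293 cells/well; compound by pintool; incubated 48 or 72 hr at 37 degree Celsius; CellTiter-Glo added, 10 min RT, luminescence imaged.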
HEK293 viab: cell viability loss counter-screen; HEK-293-SNCA-luc viability, GF-AFC fluorescence, 24 h; Potency, µM (top dose mostly 57.1 µM), for inactives: top-dose activity change, negative = cytotoxicity, most hits filed as cytotoxic; hit rate 0.12% among 150,000; AID 1671193;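 also: 0% = DMSO-treated cells and -100% = medium-only wells without cells; nearly all actives have a fitted effect of over 30% in size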
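HEK-293-SNCA-luc cells (1500/well) plated 24 h, then exposed 24 h to a dilution series; GF-AFC added 30 min at 37C, fluorescence 405/540 nm; normalised to medium-only and DMSO wells, Hill fit.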
3T3 cytotox: kills NIH 3T3 cells; NIH 3T3 viability, CellTiter-Glo ATP luminescence, 48-72 h; Potency, µM (series often up to 96.7 µM), without a hit: at the highest dose activity change, negative = cytotoxicity, actives largely listed as inhibitors; hit rate 4.3% among 94,000; AID 1345082; also: nearly all actives have a fitted effect of over 55% in size
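Cells were seeded at 400 per well, treated with pin-transferred compound, and kept 48 or 72 hr at 37 °C before CellTiter-Glo addition and luminescence imaging of cellular ATP.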
FLuc inh: inhibitors of firefly (Photinus pyralis) luciferase | Potency, µM (doses to about 115 µM), most hits filed as inhibitors | P08659 | purified P. pyralis luciferase, luminescence, biochemical | hit rate 2.5% among 76,000; also: nearly all actives have a fitted effect of over 65% in size
Target sequence (P08659 whole entry, looked up): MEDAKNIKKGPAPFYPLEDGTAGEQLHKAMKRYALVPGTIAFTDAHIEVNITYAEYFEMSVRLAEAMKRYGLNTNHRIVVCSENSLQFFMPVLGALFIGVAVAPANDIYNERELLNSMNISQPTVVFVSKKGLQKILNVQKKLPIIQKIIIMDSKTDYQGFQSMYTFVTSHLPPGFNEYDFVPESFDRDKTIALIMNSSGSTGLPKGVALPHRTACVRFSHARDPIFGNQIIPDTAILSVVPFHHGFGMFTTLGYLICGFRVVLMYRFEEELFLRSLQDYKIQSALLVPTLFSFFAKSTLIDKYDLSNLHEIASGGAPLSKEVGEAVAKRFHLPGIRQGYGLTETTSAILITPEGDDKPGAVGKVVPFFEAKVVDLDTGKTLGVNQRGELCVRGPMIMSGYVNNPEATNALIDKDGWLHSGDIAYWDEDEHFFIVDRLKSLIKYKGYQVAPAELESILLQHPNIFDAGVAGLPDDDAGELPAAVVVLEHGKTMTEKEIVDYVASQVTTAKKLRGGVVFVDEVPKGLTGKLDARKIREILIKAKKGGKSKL
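FLuc 10nM, D-luciferin 10uM, ATP 10uM, Mg acetate 10mM, Tris acetate pH 7.5, Tween/BSA; cpd qHTS; enzyme added last; CCD luminescence.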
Numbers without * were called inactive; i = inactive; ? = inconclusive; . = not tested or not shown; [ ] = remark or other dose. Unless noted, calls follow the shape of the dose curve; as a rule, active = well fitted curve in the direction sought with a large enough effect; inconclusive = small, poorly fitted or top-dose-only effect, or another doubt; inactive = no such curve, though single readings can be large; an effect the other way counts as inactive or inconclusive. Unless noted, % is scaled to controls: 0 for no effect and ±100 for the full control effect; potency is read from the fitted curve at half-maximal effect.

SMILES	hNpr1 antagonist	SNCA expr inhib	HEK cytotox	HEK293 viab	3T3 cytotox	FLuc inh
COc1cccc(CN2Cc3nc(-c4ccc(F)cc4)ccc3OCC2=O)c1	-22%[70.6 µM]	?	?	-1%[87.6 µM]	79µM*	i
Cc1ccc(-n2nc(C)c([C@@H]3C=C[C@@H](NCc4ccc(N(C)C)cc4)C3)c2C)cc1Cl	?	?	8.9µM*	?	7.9µM*	25µM*
Cc1ccc(C2NC(=O)N(CC(=O)Nc3c(C)cccc3Cl)C3=C2C(=O)OC3)cc1 (stereo not given)	0%	16%	14%	-1%	0%	i
CCOc1cccn2c(=O)c(-c3cc(C)n(-c4ccc(Cl)cc4)n3)c(C)nc12	-1%	-16%	?	-4%	-15%	i
COc1cccc(C(=O)N2CCC(Cc3nc(C(C)C)no3)CC2)c1	-16%	-3%	?	3%	?	i
CN(C)C(=O)c1ccc(-c2cc3c(cn2)CN(CCc2ccccc2)CCN3)cc1	-14%[70.6 µM]	5%[87.6 µM]	?	-22%[87.6 µM]	?	i
COc1ccc(CCC(=O)N2CCC3(CC2)CC(Cc2nc(-c4cccnc4)no2)CCO3)cc1 (stereo not given)	?	-17%	?	-2%	?	i
COc1ccc(C(=O)N[C@H]2C[C@@H](c3nc(-c4ccncc4)no3)N(C)C2)cc1	6%[70.6 µM]	-15%[87.6 µM]	0%[172 µM]	?	i	i
COc1ccc(OC)c(CN2CC(Oc3ccccc3C(=O)NCc3ccccc3)C2)c1	-25%	?	32µM*	?	?	i
COc1ccc(-c2ncc(CN3CCOC(c4cccnc4)C3)cn2)cc1 (stereo not given)	-22%	5%	?	-3%	?	i
COc1ccc(CN2CC(Oc3ccccc3C(=O)NCc3ccccc3)C2)c(OC)c1	?	-16%	50µM*	-3%	?	i
CN(C)c1ccc(-c2noc([C@@H]3CCCN3Cc3nc4ccccc4n3C)n2)cn1	2%[70.6 µM]	5%[87.6 µM]	112µM*	-10%[87.6 µM]	?	i
CCCCN(C)C(=O)CCC1CCN(c2cc(NC3CC3)ncn2)CC1	18µM*	?	32µM*	-20%	?	i
CC(Oc1cccc(Cl)c1)C(=O)Nc1ccc2c(N3CCOCC3)ncnc2c1 (stereo not given)	-24%	-14%	45µM*	-5%	?	i
CCOC(=O)c1ccc(NC(=O)N2Cc3[nH]cnc3C[C@H]2c2nc(-c3ccc(C)cc3)no2)cc1	-16%	?	?	-22%	?	32µM*
CCNC(=O)N[C@@H]1C=C[C@@H](c2c(C)nn(-c3ccc(C(C)(C)C)cc3)c2C)C1	32µM*	-7%[87.6 µM]	35µM*	?	?	?
OCC1CN(Cc2ccc(Cl)o2)CCC12CCN(C1CCOCC1)CC2 (stereo not given)	-1%	?	-4%	-7%	0%	i
CC1(C)[C@H](Cc2cc(CO)on2)C[C@@H]1NC(=O)c1cccnc1	5%[70.6 µM]	14%[87.6 µM]	2%[172 µM]	-9%[87.6 µM]	-1%[174 µM]	i
CCOC(=O)c1ccc(N2C(=O)c3n[nH]c(-c4cccs4)c3C2c2cccc(OC)c2)cc1 (stereo not given)	.	18µM*	.	-21%	.	.
O=C(NCc1ccccc1)c1cnc2n1CCN(Cc1ccccc1F)CC2	-8%[70.6 µM]	?	28µM*	-16%[87.6 µM]	?	i
Cc1noc(C)c1[S+](=O)([O-])N1CCn2c(nnc2-c2ccc(Cl)cc2)C1	.	-10%	-21%	-2%	-5%	.
CN(C)CCNC(=O)c1nc2nc(-c3ccccc3)c(-c3ccncc3)cc2n1C	2%[70.6 µM]	7%[87.6 µM]	?	-3%[87.6 µM]	100µM*	i

Assay outcomes as filed in PubChem.
